This passage reports outcome and AC50 results from PubChem BioAssay (EPA / NIEHS).

The source made the active and inactive calls. Rule for the calls: active = hit-call score of the fitted dose curve at least 0.9, where 1 is the maximum; inactive = score below 0.9.

Holding throughout (conditions): mRNA level, 48 h; actives raise or lower the signal
Read-out in assay [1]: growth arrest and DNA damage 45 (GADD45G), GADD45G (gene 10912)
In words: LTEA_HepaRG_GADD45G: Life Technologies and Expression Analysis (LTEA) Assay for growth arrest and DNA damage 45 (GADD45G) using HepaRG (AID 2283499). The procedure, abridged:
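GADD45G transcript level by qRT-PCR (housekeeping-normalized: ACTB, GAPDH, POLR2A) after 48 h chemical treatment of a single HepaRG lot in serum-free induction medium; eight-point half-log series up to 100 uM in 0.5% DMSO, duplicates, up- or down-regulation scored.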

Read-out in assay [2]: Glutamate-cysteine ligase regulatory (GCLM), GCLM (gene 2730)
The assay is described as follows: LTEA_HepaRG_GCLM: Life Technologies and Expression Analysis (LTEA) Assay for Glutamate-cysteine ligase regulatory (GCLM) using HepaRG (AID 2283500). The method in brief:
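In this multiplexed HepaRG gene-expression assay, GCLM mRNA change after 48 h treatment (8 concentrations, max 100 uM) was scored against DMSO by bidirectional curve fitting.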

Read-out in assay [3]: Glutathione S-transferase M3 (GSTM3), GSTM3 (gene 2947)
In words: LTEA_HepaRG_GSTM3: Life Technologies and Expression Analysis (LTEA) Assay for Glutathione S-transferase M3 (GSTM3) using HepaRG (AID 2283501). The method in brief:
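GSTM3 transcript levels came from Fluidigm TaqMan qRT-PCR normalized to three housekeeping genes, fitted in both directions against DMSO. HepaRG cultures received chemicals for 48 h in serum-free induction medium (0.5% DMSO), 8 half-log concentrations up to 100 uM, duplicate.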

Read-out in assay [4]: Heat shock 70 kDa protein 1 (HSPA1A), gene 3303
In words: LTEA_HepaRG_HSPA1A: Life Technologies and Expression Analysis (LTEA) Assay for Heat shock 70 kDa protein 1 (HSPA1A) using HepaRG (AID 2283502). The method in brief:
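An oxidative-stress marker readout: HepaRG cells treated 48 h in duplicate with an eight-point series (highest 100 uM) had HSPA1A mRNA quantified by TaqMan qRT-PCR. Activity was fitted in both directions using 0.5% DMSO as baseline.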

Read-out in assay [5]: Hypoxia-inducible factor 1-alpha (Homo sapiens) (UniProt Q16665)
The assay is described as follows: LTEA_HepaRG_HIF1A: Life Technologies and Expression Analysis (LTEA) Assay for Hypoxia-inducible factor 1 (HIF1A) Trancription factor using HepaRG (AID 2283503). The procedure, abridged: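 Gain- or loss-of-signal HIF1A mRNA changes are fitted against a DMSO baseline. HepaRG cultures receive eight concentrations, highest 100 uM, for 48 h in serum-free induction medium with 0.5% DMSO.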

Read-out in assay [6]: HGF (gene 3082)
In words: LTEA_HepaRG_HGF: Life Technologies and Expression Analysis (LTEA) Assay for Hepatocyte Growth Facto (HGF) using HepaRG (AID 2283505). The method in brief:
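HGF transcript was quantified by TaqMan qRT-PCR against three housekeeping genes after 48 h treatment of HepaRG cells. Exposure ran in duplicate over eight half-log steps topping at 100 uM in 0.5% DMSO vehicle.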

Read-out in assay [7]: Insulin Like Growth Factor 1 (IGF1), IGF1 (gene 3479)
The assay is described as follows: LTEA_HepaRG_IGF1: Life Technologies and Expression Analysis (LTEA) Assay for Insulin Like Growth Factor 1 (IGF1) using HepaRG (AID 2283506). The procedure, abridged:
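Endpoint: IGF1 mRNA change by qRT-PCR, housekeeping-normalized, fitted bidirectionally relative to 0.5% DMSO vehicle. Human HepaRG cells were treated 48 h in serum-free induction medium, eight half-log concentrations topping at 100 uM.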

Read-out in assay [8]: Intercellular Adhesion Molecule 1 (ICAM1), ICAM1 (gene 3383)
In words: LTEA_HepaRG_ICAM1: Life Technologies and Expression Analysis (LTEA) Assay for Intercellular Adhesion Molecule 1 (ICAM1) using HepaRG (AID 2283507). The procedure, abridged:
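ICAM1 transcript levels measured by qRT-PCR, normalized to three housekeeping genes (ACTB, GAPDH, POLR2A), after 48 h chemical exposure of HepaRG cells. Duplicate eight-point half-log series from 100 uM in 0.5% DMSO; gain or loss fitted against vehicle.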

Read-out in assay [9]: Insulin-like growth factor-binding protein 1 (IGFBP1), IGFBP1 (gene 3484)
In words: LTEA_HepaRG_IGFBP1: Life Technologies and Expression Analysis (LTEA) Assay for Insulin-like growth factor-binding protein 1 (IGFBP1) using HepaRG (AID 2283508). The procedure, abridged: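 Read-out is qRT-PCR transcript level normalized to three housekeeping genes, fitted in both directions against 0.5% DMSO. Differentiated HepaRG cells received eight half-log concentrations (top 100 uM) in duplicate for 48 h in serum-free induction medium.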

Read-out in assay [10]: Interleukin 6 (IL6), IL6 (gene 3569)
The assay is described as follows: LTEA_HepaRG_IL6: Life Technologies and Expression Analysis (LTEA) Assay for Interleukin 6 (IL6) using HepaRG (AID 2283509). The method in brief:
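Changes in IL6 mRNA, up or down relative to 0.5% DMSO controls, were derived from concentration-response curves in human HepaRG cells treated for 48 h at up to 100 uM, with ACTB, GAPDH and POLR2A as normalizers.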

Read-out in assay [11]: Interleukin 6 Receptor (IL6R), IL6R (gene 3570)
In words: LTEA_HepaRG_IL6R: Life Technologies and Expression Analysis (LTEA) Assay for Interleukin 6 Receptor (IL6R) using HepaRG (AID 2283510).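 For AC50: differentiated human HepaRG liver cells in serum-free induction medium.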 The procedure, abridged: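 In this HepaRG screen, test chemicals act on cells for 48 h at up to 100 uM (eight half-log points, duplicate wells). IL6R expression is quantified by qRT-PCR after normalization to ACTB, GAPDH and POLR2A, with DMSO as baseline.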

Read-out in assay [12]: Potassium channel subfamily K member 1 (KCNK1), KCNK1 (gene 3775)
In words: LTEA_HepaRG_KCNK1: Life Technologies and Expression Analysis (LTEA) Assay for Potassium channel subfamily K member 1 (KCNK1) using HepaRG (AID 2283511). The procedure, abridged: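 Human HepaRG cultures receive test chemicals for 48 h in 0.5% DMSO, top concentration 100 uM with half-log dilutions. Induction or suppression of KCNK1 mRNA relative to DMSO is derived by bidirectional fitting of qRT-PCR data.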

Read-out in assay [13]: Keratin 19 (KRT19), KRT19 (gene 3880)
In words: LTEA_HepaRG_KRT19: Life Technologies and Expression Analysis (LTEA) Assay for Keratin 19 (KRT19) using HepaRG (AID 2283512). The procedure, abridged:
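KRT19 transcript measured by TaqMan qRT-PCR, referenced to three housekeeping genes, after HepaRG cells received test chemicals for 48 h. Eight half-log concentrations, top 100 uM, 0.5% DMSO vehicle; increases and decreases both fitted.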

Read-out in assay [14]: JUN Transcription Factor, JUN (gene 3725)
The assay is described as follows: LTEA_HepaRG_JUN: Life Technologies and Expression Analysis (LTEA) Assay for JUN Transcription Factor using HepaRG (AID 2283513). The procedure, abridged: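 Gene-expression endpoint: JUN mRNA (qRT-PCR, normalized to three reference genes) in HepaRG cultures treated 48 h with chemicals, duplicate wells, 100 uM maximum with half-log dilutions; bidirectional fitting relative to 0.5% DMSO.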

Read-out in assay [15]: Lipase C (LIPC), LIPC (gene 3990)
The assay is described as follows: LTEA_HepaRG_LIPC: Life Technologies and Expression Analysis (LTEA) Assay for Lipase C (LIPC) using HepaRG (AID 2283514). The procedure, abridged: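 In this multiplexed gene-expression screen, human HepaRG cultures received test chemicals for 48 h across eight concentrations with 100 uM highest, in duplicate. Values reflect LIPC mRNA induction or suppression versus DMSO vehicle, from normalized qRT-PCR.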

Read-out in assay [16]: Lipoprotein lipase (LPL), LPL (gene 4023)
In words: LTEA_HepaRG_LPL: Life Technologies and Expression Analysis (LTEA) Assay for Lipoprotein lipase (LPL) using HepaRG (AID 2283515). The method in brief:
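Concentration-response testing used half-log steps from 100 uM in 0.5% DMSO on human HepaRG cells, 48 h, duplicate wells. Phenobarbital 1 mM served as induction control; LPL mRNA was normalized to ACTB, GAPDH, POLR2A.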

Read-out in assay [17]: matrix metalloproteinase-10 (MMP10), MMP10 (gene 4319)
The assay is described as follows: LTEA_HepaRG_MMP10: Life Technologies and Expression Analysis (LTEA) Assay for matrix metalloproteinase-10 (MMP10) using HepaRG (AID 2283517). The procedure, abridged:
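In differentiated HepaRG cultures kept in 0.5% DMSO, test chemicals act for 48 h over an eight-point range with a top dose of 100 uM. Expression is then quantified by TaqMan RT-PCR against ACTB, GAPDH and POLR2A.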

Read-out in assay [18]: MYC, MYC (gene 4609)
In words: LTEA_HepaRG_MYC: Life Technologies and Expression Analysis (LTEA) Assay for MYC using HepaRG (AID 2283518). The method in brief: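 MYC transcript changes, up or down relative to 0.5% DMSO, from TaqMan qRT-PCR normalized to three housekeeping genes. Human HepaRG cultures received chemicals for 48 h at eight half-log concentrations up to 100 uM, in duplicate.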

Sequence of Hypoxia-inducible factor 1-alpha (Homo sapiens) (Q16665 whole entry, looked up): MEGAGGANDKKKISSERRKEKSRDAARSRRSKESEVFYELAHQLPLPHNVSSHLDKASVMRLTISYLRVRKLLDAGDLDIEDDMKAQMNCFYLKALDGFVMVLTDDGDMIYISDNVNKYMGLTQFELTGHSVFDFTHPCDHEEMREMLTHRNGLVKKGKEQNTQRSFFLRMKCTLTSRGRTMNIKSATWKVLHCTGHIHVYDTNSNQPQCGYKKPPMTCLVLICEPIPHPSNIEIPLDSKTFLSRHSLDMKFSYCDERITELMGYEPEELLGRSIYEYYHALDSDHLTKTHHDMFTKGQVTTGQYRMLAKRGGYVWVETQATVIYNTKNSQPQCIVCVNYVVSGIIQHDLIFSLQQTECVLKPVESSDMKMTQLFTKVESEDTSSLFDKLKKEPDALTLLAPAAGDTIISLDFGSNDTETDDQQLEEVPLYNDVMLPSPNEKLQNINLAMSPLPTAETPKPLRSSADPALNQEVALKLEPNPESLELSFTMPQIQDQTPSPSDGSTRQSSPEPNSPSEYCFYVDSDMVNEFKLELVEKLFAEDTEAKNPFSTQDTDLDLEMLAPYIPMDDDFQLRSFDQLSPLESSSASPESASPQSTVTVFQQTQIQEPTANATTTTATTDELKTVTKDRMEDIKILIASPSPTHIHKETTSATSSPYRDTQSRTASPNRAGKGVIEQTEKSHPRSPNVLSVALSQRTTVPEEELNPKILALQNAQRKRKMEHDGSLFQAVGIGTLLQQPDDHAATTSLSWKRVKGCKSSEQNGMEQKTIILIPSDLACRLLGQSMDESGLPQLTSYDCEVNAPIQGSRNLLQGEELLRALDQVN

On to `CC1(C)C(C=C(Cl)Cl)C1C(=O)OCc1cccc(Oc2ccccc2)c1` (stereo not drawn), for which the call in [1], in [2], in [3], in [4], in assay [5] and in assay [6] was inactive. Also, the outcome in [7], in assay [8], in assay [9], in assay [10], in [11] and in [12] was inactive. For the same compound, the result in assay [13], in [14], in [15], in assay [16], in assay [17] and in [18] was inactive.
As for `N#CSCSc1nc2ccccc2s1`, the compound was classed as inactive in assay [1], in assay [2], in assay [3], in assay [4], in assay [5] and in assay [6]. The compound was classed as inactive in assay [8], in [9], in assay [10], in assay [12], in [13] and in assay [14]. For the same compound, the result in assay [16], in assay [17] and in assay [18] was inactive. Further, the AC50 (commonly the midpoint of the concentration-response curve, whichever way the signal moves) was 77.2 µM (active) in assay [7] and 84 µM (active) in assay [11].
With `CCCCOC(=O)C(C)Oc1ccc(Oc2ccc(C(F)(F)F)cn2)cc1` (stereo not drawn), the call in assay [1], in assay [2], in assay [3], in assay [4], in [5] and in assay [6] was inactive. In addition, the compound was called inactive in assay [7], in [8], in [9], in [10], in assay [11] and in [12]. Besides, the call in assay [13], in [14], in [15], in assay [16], in assay [17] and in assay [18] was inactive.
